Laboratory results taken from PubChem BioAssay (NCI).
This is part of a sample that, as a whole, favours compounds with a hit. Of some 83,000 tested, about 20% had one in any assay.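 48-hour exposure, single concentration, 96-well plates; percent growth endpoint where 0 means no net growth. Active: below 10.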 Activity calls are given as the source filed them.

Assays:
Experiment in all cases: NCI-60 one-dose screen, 48 h (100 = growth as untreated, 0 = no growth, -100 = all killed)
Conditions in all cases: 10 µM unless noted
OVCAR-8 ovarian = test system: OVCAR-8 ovarian
OVCAR-5 ovarian = test system: OVCAR-5 ovarian
OVCAR-4 ovarian = test system: OVCAR-4 ovarian
SK-OV-3 ovarian = test system: SK-OV-3 ovarian
OVCAR-3 ovarian = test system: OVCAR-3 ovarian
HS 578T breast = test system: HS 578T breast
NCI/ADR-RES ovarian = test system: NCI/ADR-RES ovarian
T-47D breast = test system: T-47D breast
IGROV1 ovarian = test system: IGROV1 ovarian

Measured: growth

c1cnc2ccc3ncccc3c2c1
inactive: OVCAR-8 ovarian 95.4% | OVCAR-5 ovarian 164% | OVCAR-4 ovarian 110% | SK-OV-3 ovarian 106% | OVCAR-3 ovarian 103% | HS 578T breast 109% | NCI/ADR-RES ovarian 128% | T-47D breast 116%

COc1ccc(/C=C2\NC(=S)NC2=O)cc1
inactive: OVCAR-8 ovarian 104% | OVCAR-5 ovarian 95.2% | OVCAR-4 ovarian 117% | SK-OV-3 ovarian 83.8% | OVCAR-3 ovarian 107% | NCI/ADR-RES ovarian 115% | T-47D breast 86.3%

COc1ccc2c(c1)C(=O)/C(=C/c1cccc(OCC(=O)c3ccccc3)c1)CC2
inactive: OVCAR-8 ovarian 78.6% | OVCAR-5 ovarian 102% | OVCAR-4 ovarian 81.5% | SK-OV-3 ovarian 120% | OVCAR-3 ovarian 89.2% | HS 578T breast 98.6% | NCI/ADR-RES ovarian 80.7% | T-47D breast 70.6%

CCOC(=O)c1ccccc1OC(=O)NNc1ccccc1
inactive: OVCAR-8 ovarian 71.3% | OVCAR-5 ovarian 83.7% | OVCAR-4 ovarian 63.6% | SK-OV-3 ovarian 93.7% | IGROV1 ovarian 60.4% | OVCAR-3 ovarian 77.7% | NCI/ADR-RES ovarian 58.1% | T-47D breast 57.3%

c1ccc(-n2nnnc2-c2cccc3ccccc23)cc1
active: SK-OV-3 ovarian 5.6% | OVCAR-3 ovarian -26.8% | NCI/ADR-RES ovarian -12.6%
inactive: OVCAR-8 ovarian 30.5% | OVCAR-5 ovarian 35.5% | OVCAR-4 ovarian 59.6% | IGROV1 ovarian 31.4% | T-47D breast 31.8%

CCc1ccc(CCN2C(=O)c3ccccc3C2=O)nc1
inactive: OVCAR-8 ovarian 102% | OVCAR-5 ovarian 129% | OVCAR-4 ovarian 101% | SK-OV-3 ovarian 98.1% | HS 578T breast 119% | NCI/ADR-RES ovarian 128% | T-47D breast 94.8%

Cc1c(C)c(N2C(=O)C=CC2=O)c(C)c(C)c1N1C(=O)C=CC1=O
inactive: OVCAR-8 ovarian 96.1% | OVCAR-5 ovarian 91% | OVCAR-4 ovarian 104% | SK-OV-3 ovarian 114% | IGROV1 ovarian 83.6% | OVCAR-3 ovarian 45.1% | NCI/ADR-RES ovarian 96.4% | T-47D breast 113%

CC(=O)Oc1ccc(C23c4ccccc4C2(OC(C)=O)c2cc(OC(C)=O)ccc23)cc1 (stereo unspecified)
inactive: OVCAR-8 ovarian 49.6% | OVCAR-5 ovarian 86% | OVCAR-4 ovarian 92.3% | SK-OV-3 ovarian 110% | IGROV1 ovarian 91.9% | OVCAR-3 ovarian 78.2% | NCI/ADR-RES ovarian 39.3% | T-47D breast 38.9%

CSc1ncc2ncn(C3OC(CO)C(O)C3O)c2n1 (stereo unspecified)
inactive: OVCAR-8 ovarian 138% | OVCAR-5 ovarian 156% | OVCAR-4 ovarian 101% | SK-OV-3 ovarian 104% | HS 578T breast 95.2% | NCI/ADR-RES ovarian 143% | T-47D breast 101%

CC(=O)NC1(C(=O)O)CCCC1
inactive: OVCAR-8 ovarian 99.8% | OVCAR-5 ovarian 158% | OVCAR-4 ovarian 112% | SK-OV-3 ovarian 118% | OVCAR-3 ovarian 112% | HS 578T breast 122% | NCI/ADR-RES ovarian 140% | T-47D breast 128%

CCOC(=O)c1cc(-c2cccnc2)nc2c(Cl)cc(Cl)cc12
inactive: OVCAR-8 ovarian 104% | OVCAR-5 ovarian 92% | OVCAR-4 ovarian 89.9% | SK-OV-3 ovarian 91.2% | OVCAR-3 ovarian 80% | HS 578T breast 95% | NCI/ADR-RES ovarian 94% | T-47D breast 85.3%

Cc1ccccc1NC(=O)c1cc2ccccc2cc1O
inactive: OVCAR-8 ovarian 60% | OVCAR-5 ovarian 77.9% | OVCAR-4 ovarian 56.1% | SK-OV-3 ovarian 61.1% | IGROV1 ovarian 30.2% | NCI/ADR-RES ovarian 27.8% | T-47D breast 49.9%
active: OVCAR-3 ovarian -10.2%

CCOC(=O)c1c(C)c(C(=O)OCC)n(C)c1C
inactive: OVCAR-8 ovarian 120% | OVCAR-5 ovarian 114% | OVCAR-4 ovarian 101% | SK-OV-3 ovarian 98% | HS 578T breast 92.6% | NCI/ADR-RES ovarian 118% | T-47D breast 90.7%

CCCCCCCC1(C)NC(=O)NC1=O (stereo unspecified)
inactive: OVCAR-8 ovarian 104% | OVCAR-5 ovarian 163% | OVCAR-4 ovarian 105% | SK-OV-3 ovarian 114% | OVCAR-3 ovarian 115% | HS 578T breast 114% | NCI/ADR-RES ovarian 138% | T-47D breast 123%

CC/C=C\C=C/C(=O)N/C=C/CC1Cc2cccc(O)c2C(=O)O1 (stereo unspecified)
inactive: OVCAR-8 ovarian 90.5% | OVCAR-5 ovarian 91% | OVCAR-4 ovarian 80.2% | SK-OV-3 ovarian 63.9% | OVCAR-3 ovarian 86% | HS 578T breast 50.7% | NCI/ADR-RES ovarian 57.2% | T-47D breast 67.2%

COc1c(O)cc2oc3cc(O)c(CC=C(C)C)c(O)c3c(=O)c2c1C/C=C(\C)CCC=C(C)C
active: NCI/ADR-RES ovarian -39%
inactive: OVCAR-8 ovarian 24.4% | OVCAR-5 ovarian 84.7% | OVCAR-4 ovarian 72.6% | SK-OV-3 ovarian 100% | IGROV1 ovarian 81.4% | OVCAR-3 ovarian 62% | T-47D breast 77.1%

CN(C)CCCN1c2nc3ccccc3cc2Sc2cc3ccccc3nc21
active: OVCAR-8 ovarian -67% | OVCAR-5 ovarian -58.5% | SK-OV-3 ovarian -35.3% | OVCAR-3 ovarian -81.4% | HS 578T breast 2.82% | NCI/ADR-RES ovarian -23.1% | T-47D breast -71.9%
inactive: OVCAR-4 ovarian 18.9%

COc1cccc(CCC2C(=O)CCCC2=O)c1
inactive: OVCAR-8 ovarian 116% | OVCAR-5 ovarian 103% | OVCAR-4 ovarian 124% | SK-OV-3 ovarian 102% | IGROV1 ovarian 111% | OVCAR-3 ovarian 99.9% | NCI/ADR-RES ovarian 110% | T-47D breast 97.4%

Cc1ccc(C=C2C(Cl)=C(Cl)C(Cl)=C2Cl)cc1
active: OVCAR-8 ovarian -42.9% | OVCAR-5 ovarian -80.7% | OVCAR-4 ovarian -35.3% | SK-OV-3 ovarian -38.5% | OVCAR-3 ovarian -85.1% | HS 578T breast -9.6% | NCI/ADR-RES ovarian -3% | T-47D breast -44.6%

OC(Cc1cccnc1)c1ccccc1 (stereo unspecified)
inactive: OVCAR-8 ovarian 96.5% | OVCAR-5 ovarian 92.8% | OVCAR-4 ovarian 107% | SK-OV-3 ovarian 112% | HS 578T breast 112% | NCI/ADR-RES ovarian 107% | T-47D breast 112%

O=C(/C=C/c1ccccc1)CC(c1ccccc1)N1CCOCC1 (stereo unspecified)
inactive: OVCAR-8 ovarian 85.1% | OVCAR-5 ovarian 98.7% | OVCAR-4 ovarian 105% | SK-OV-3 ovarian 98.4% | IGROV1 ovarian 91.8% | OVCAR-3 ovarian 78.9% | NCI/ADR-RES ovarian 104% | T-47D breast 81.3%

Cn1cnc([N+](=O)[O-])c1S(=O)(=O)Oc1ccc(Cl)cc1
inactive: OVCAR-8 ovarian 76.6% | OVCAR-5 ovarian 102% | OVCAR-4 ovarian 102% | SK-OV-3 ovarian 104% | IGROV1 ovarian 69.8% | NCI/ADR-RES ovarian 95.8%
active: OVCAR-3 ovarian -60.3% | T-47D breast -31.1%

COc1cc(/C=C/C(=O)c2ccc(F)cc2)ccc1OCCCCCOc1cc2c(cc1OC)C(=O)N1CCCC1C=N2 (stereo unspecified)
active: OVCAR-8 ovarian 4.8% | OVCAR-5 ovarian -5.07% | OVCAR-4 ovarian -37.5% | SK-OV-3 ovarian -4.32% | OVCAR-3 ovarian -8.63% | HS 578T breast -24.8% | NCI/ADR-RES ovarian 8.85% | T-47D breast -4.98%

CC1=CC(=O)C(C(C)=Nc2ccccc2Cl)C(=O)O1 (stereo unspecified)
inactive: OVCAR-8 ovarian 96.9% | OVCAR-5 ovarian 151% | OVCAR-4 ovarian 99.5% | SK-OV-3 ovarian 104% | HS 578T breast 83.6% | NCI/ADR-RES ovarian 140% | T-47D breast 105%

ClC1=C(Cl)C(Cl)=C(Cl)C1=C/C=C/c1ccccc1
active: OVCAR-8 ovarian -41.7% | OVCAR-5 ovarian -77.9% | SK-OV-3 ovarian -22% | OVCAR-3 ovarian -88.7% | HS 578T breast -5.58% | NCI/ADR-RES ovarian -0.902% | T-47D breast -4.63%
inactive: OVCAR-4 ovarian 14.7%

O=C(/C=C/c1ccccc1Cl)c1ccc(O)cc1
inactive: OVCAR-8 ovarian 96.8% | OVCAR-5 ovarian 138% | OVCAR-4 ovarian 63.3% | SK-OV-3 ovarian 86% | HS 578T breast 80.5% | NCI/ADR-RES ovarian 97% | T-47D breast 58.8%

CC/C(=C\c1ccc(N(C)C)cc1)c1ccncc1
active: NCI/ADR-RES ovarian 8.26%
inactive: OVCAR-8 ovarian 54.7% | OVCAR-5 ovarian 74% | OVCAR-4 ovarian 69.5% | SK-OV-3 ovarian 74.6% | IGROV1 ovarian 49.7% | OVCAR-3 ovarian 42.3% | T-47D breast 40%

CCOC(=O)C1=NN(c2ccc(Cl)cc2)C2C3N(c4ccc(Cl)cc4)N=C(C(=O)OCC)N3c3ccccc3N12 (stereo unspecified)
inactive: OVCAR-8 ovarian 101% | OVCAR-5 ovarian 101% | OVCAR-4 ovarian 92.4% | SK-OV-3 ovarian 115% | IGROV1 ovarian 76.7% | HS 578T breast 120% | NCI/ADR-RES ovarian 101% | T-47D breast 102%

O=C(CSCC(=O)N/N=C/c1ccccc1O)N/N=C\c1ccccc1O
inactive: OVCAR-8 ovarian 28.3% | OVCAR-5 ovarian 56.2% | OVCAR-4 ovarian 27.5% | SK-OV-3 ovarian 27.8% | IGROV1 ovarian 18.9% | OVCAR-3 ovarian 34.5% | NCI/ADR-RES ovarian 26.1% | T-47D breast 35.5%

CC(C)C/C(=N\NC(=O)c1ccncc1)c1cc(Cl)ccc1O
inactive: OVCAR-8 ovarian 11.7% | OVCAR-5 ovarian 37.3% | OVCAR-4 ovarian 14.5% | SK-OV-3 ovarian 24.5% | OVCAR-3 ovarian 11.1% | T-47D breast 25.1%
active: IGROV1 ovarian 9.3% | NCI/ADR-RES ovarian 5.17%

CCCCCCCCCCCCCCCCCC1=NC(C)(C)CN1CCO
inactive: OVCAR-5 ovarian 82.4% | OVCAR-4 ovarian 33.5% | NCI/ADR-RES ovarian 55.5%
active: OVCAR-8 ovarian 1.75% | SK-OV-3 ovarian -36.2% | IGROV1 ovarian -26.4% | HS 578T breast -38.4% | T-47D breast -23.9%
